The panel holds about 79,000 compounds, 15% with a hit somewhere; the sample as a whole holds those more often. Values without a mark were called inactive. Activity calls are given as the source filed them. No stated cut-off is given here; in the data, active means growth inhibition above about 70%; inactive means the rest.

9 compounds from PubChem BioAssay (NCI) can be followed below.

The nature of test [1]: NCI Yeast Anticancer Drug Screen. Data for the rad50 strain (AID 155).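 Further: 0% = growth of vehicle-only cultures of the same strain.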 Particulars: S. cerevisiae rad50 strain growth inhibition, stronger effect = higher value. Summed up: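 Inhibition values express reduced yeast growth in compound-treated cultures relative to vehicle-treated controls.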
Test [2] is described as follows: NCI Yeast Anticancer Drug Screen. Data for the mec2-1 strain (AID 157). Particulars: S. cerevisiae mec2-1 strain, stronger effect = higher value. Summed up: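 Growth inhibition is read against vehicle-treated controls after compound exposure of the mec2-1 yeast strain, which is defective in DNA damage repair or cell cycle control.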
A short description of test [3]: NCI Yeast Anticancer Drug Screen. Data for the sgs1 mgt1 strain (AID 161).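 Further: 0% = growth of cultures given vehicle only.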 Particulars: S. cerevisiae sgs1 mgt1 strain, stronger effect = higher value. A digest of the protocol:
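Yeast cells carrying a defined DNA-repair defect were exposed to test compounds. Growth inhibition was measured relative to vehicle-treated controls.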

A short description of test [4]: NCI Yeast Anticancer Drug Screen. Data for the cln2 rad14 strain (AID 165).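 Further: 0% = growth equal to vehicle treated cultures.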 The note with it: S. cerevisiae cln2 rad14 strain, stronger effect = higher value. A digest of the protocol:
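Growth inhibition, relative to vehicle-treated controls, is the read-out. The test organism is a yeast strain with defined genetic alterations, cln2 rad14.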

Test [5] can be described thus: NCI Yeast Anticancer Drug Screen. Data for the bub3 strain (AID 167). Particulars: S. cerevisiae bub3 mutant strain, stronger effect = higher value. A digest of the protocol: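 Steps: expose the mutant yeast strain to compound; grow alongside vehicle-treated cultures; measure growth; express inhibition against the vehicle cultures.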
A short description of test [6]: NCI Yeast Anticancer Drug Screen. Data for the mlh1 rad18 strain (AID 175). Particulars: S. cerevisiae mlh1 rad18 strain growth inhibition, stronger effect = higher value. A digest of the protocol:
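Cells of a genetically altered yeast strain, deficient in DNA damage repair, were treated with compound. Their growth was then compared with that of vehicle-treated cultures to give inhibition.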

Where [7] appears, read: at 5.0 µM (retest, dose inferred, filed as 0.5).
Setting [8] is: at 50.0 µM (retest, dose inferred, filed as 5.0).

Take `CSC(=S)N/N=C(/C)CC(C)C`: the growth inhibition in test [1] (setting [7]) was 25%; in test [1] (setting [8]), 94% (active); in test [1] (at 50.0 µM), 57.1%; in test [2] (setting [7]) it was 14%; in test [2] (setting [8]), 94% (active); in test [2] (at 50.0 µM), 93% (active). The growth inhibition in test [3] (setting [7]) is 10%; in test [3] (setting [8]), 92% (active); in test [3] (at 50.0 µM), 45.8%; in test [4] (setting [7]), -5%; in test [4] (setting [8]), 88% (active); in test [4] (at 50.0 µM), 66.8%. The growth inhibition is 24% in test [5] (setting [7]); 95% (active) in test [5] (setting [8]); 95.8% (active) in test [5] (at 50.0 µM); 16% in test [6] (setting [7]); 95% (active) in test [6] (setting [8]); 54% in test [6] (at 50.0 µM).
Take `O=C1c2ccccc2C(=O)c2c(Nc3cc4c5c(ccc6c7ccc8c9c(cc(Nc%10cccc%11c%10C(=O)c%10ccccc%10C%11=O)c(c3c56)c97)-c3ccccc3C8=O)C(=O)c3ccccc3-4)cccc21`: the growth inhibition in test [1] (setting [7]) is 1%; in test [1] (setting [8]) it was 15%; in test [1] (at 50.0 µM) it was 16.9%; in test [2] (setting [7]) it was -5%; in test [2] (setting [8]), -3%; in test [2] (at 50.0 µM), 44%. The growth inhibition in test [3] (setting [7]) is 2%; in test [3] (setting [8]), -3%; in test [3] (at 50.0 µM), -1.9%; in test [4] (setting [7]), -6%; in test [4] (setting [8]), 4%; in test [4] (at 50.0 µM) it was 40.8%. In addition, the growth inhibition is -11% in test [5] (setting [7]); 6% in test [5] (setting [8]); 3.1% in test [5] (at 50.0 µM); -13% in test [6] (setting [7]); -4% in test [6] (setting [8]); -4.35% in test [6] (at 50.0 µM).
On to `Cc1ccccc1Oc1ccccc1N`, for which the growth inhibition was 12% in test [1] (setting [7]); 38% in test [1] (setting [8]); 79.2% (active) in test [1] (at 50.0 µM); -26% in test [2] (setting [7]); 15% in test [2] (setting [8]); 65.9% in test [2] (at 50.0 µM). The growth inhibition was -1% in test [3] (setting [7]); 1% in test [3] (setting [8]); 69.8% in test [3] (at 50.0 µM); 9% in test [4] (setting [7]); 34% in test [4] (setting [8]); 78.4% (active) in test [4] (at 50.0 µM). Besides, the growth inhibition in test [5] (setting [7]) is -16%; in test [5] (setting [8]), 10%; in test [5] (at 50.0 µM) it was 58.6%; in test [6] (setting [7]), -15%; in test [6] (setting [8]), 39%; in test [6] (at 50.0 µM), 81.8% (active).
Regarding `O=C(Nc1ccc(C2=NCCN2)cc1)c1ccc(C(=O)Nc2ccc(C3=NCCN3)cc2)c(Cl)c1`, the growth inhibition in test [1] (setting [7]) was 42%; in test [1] (setting [8]) it was 97% (active); in test [1] (at 50.0 µM), 51.2%; in test [2] (setting [7]), 25%; in test [2] (setting [8]), 98% (active); in test [2] (at 50.0 µM) it was 78.7% (active). Also, the growth inhibition is 57% in test [3] (setting [7]); 99% (active) in test [3] (setting [8]); 76% (active) in test [3] (at 50.0 µM); 43% in test [4] (setting [7]); 96% (active) in test [4] (setting [8]); 80% (active) in test [4] (at 50.0 µM). Besides, the growth inhibition in test [5] (setting [7]) was 54%; in test [5] (setting [8]), 98% (active); in test [5] (at 50.0 µM) it was 68.5%; in test [6] (setting [7]), 35%; in test [6] (setting [8]) it was 95% (active); in test [6] (at 50.0 µM), 87.8% (active).
For the compound `COc1ccc(CSC(=S)Nc2cc(C)c(C)cc2[N+](=O)[O-])cc1`, the growth inhibition in test [1] (setting [7]) is 9%; in test [1] (setting [8]), 93% (active); in test [1] (at 50.0 µM), 95.8% (active); in test [2] (setting [7]), 6%; in test [2] (setting [8]), 95% (active); in test [2] (at 50.0 µM), 97.8% (active). Further, the growth inhibition in test [3] (setting [7]) was 46%; in test [3] (setting [8]) it was 96% (active); in test [3] (at 50.0 µM) it was 97.5% (active); in test [4] (setting [7]), -11%; in test [4] (setting [8]), 90% (active); in test [4] (at 50.0 µM), 93% (active). In addition, the growth inhibition in test [5] (setting [7]) was 4%; in test [5] (setting [8]) it was 96% (active); in test [5] (at 50.0 µM) it was 97% (active); in test [6] (setting [7]) it was 60%; in test [6] (setting [8]) it was 95% (active); in test [6] (at 50.0 µM) it was 98% (active).
`CCC[n+]1ccc(/C=N\NC(N)=S)c2ccccc21`: the growth inhibition in test [1] (setting [7]) is 22%; in test [1] (setting [8]), 38%; in test [1] (at 50.0 µM), 38.2%; in test [2] (setting [7]) it was 19%; in test [2] (setting [8]), 36%; in test [2] (at 50.0 µM) it was -16.4%. Also, the growth inhibition in test [3] (setting [7]) was 21%; in test [3] (setting [8]) it was 38%; in test [3] (at 50.0 µM) it was 6.2%; in test [4] (setting [7]) it was 9%; in test [4] (setting [8]), 34%; in test [4] (at 50.0 µM), 5.25%. Moreover, the growth inhibition in test [5] (setting [7]) is 15%; in test [5] (setting [8]) it was 42%; in test [5] (at 50.0 µM) it was -6.7%; in test [6] (setting [7]), 17%; in test [6] (setting [8]), 33%; in test [6] (at 50.0 µM), -41.6%.
As to `COc1c2c(cc3c1c(=O)c1ccccc1n3C)OCO2`, the growth inhibition in test [1] (setting [7]) was -12%; in test [1] (setting [8]), 26%; in test [1] (at 50.0 µM) it was 61.5%; in test [2] (setting [7]) it was -4%; in test [2] (setting [8]), 1%; in test [2] (at 50.0 µM), 33.9%. For the same compound, the growth inhibition in test [3] (setting [7]) is -5%; in test [3] (setting [8]), 14%; in test [3] (at 50.0 µM) it was 40.5%; in test [4] (setting [7]), 18%; in test [4] (setting [8]), 5%; in test [4] (at 50.0 µM) it was -45.8%. Moreover, the growth inhibition in test [5] (setting [7]) is 2%; in test [5] (setting [8]), 0%; in test [5] (at 50.0 µM), 25.4%; in test [6] (setting [7]) it was -29%; in test [6] (setting [8]), 22%; in test [6] (at 50.0 µM), 62.8%.
Take `CCCCN1C(=O)C[C@H]2[C@@H]3CCc4cc(OCCN5CCCC5)ccc4[C@H]3CC[C@]2(C)C1=O`: the growth inhibition in test [1] (setting [7]) was 36%; in test [1] (setting [8]) it was 75% (active); in test [1] (at 50.0 µM) it was 56.9%; in test [2] (setting [7]) it was 30%; in test [2] (setting [8]) it was 53%; in test [2] (at 50.0 µM), 55.4%. Besides, the growth inhibition is 66% in test [3] (setting [7]); 90% (active) in test [3] (setting [8]); 71.5% (active) in test [3] (at 50.0 µM); 33% in test [4] (setting [7]); 70% (active) in test [4] (setting [8]); 73.1% (active) in test [4] (at 50.0 µM). The growth inhibition in test [5] (setting [7]) is 57%; in test [5] (setting [8]), 72% (active); in test [5] (at 50.0 µM), 78.6% (active); in test [6] (setting [7]), 68%; in test [6] (setting [8]), 78% (active); in test [6] (at 50.0 µM) it was 63.6%.
With `CCN(CC)CC(O)CNc1ccc(NCC(O)CCl)c2c1C(=O)c1ccccc1C2=O` (configuration not stated), the growth inhibition was 98% (active) in test [1] (setting [7]); 98% (active) in test [1] (setting [8]); 36% in test [1] (at 50.0 µM); 98% (active) in test [2] (setting [7]); 98% (active) in test [2] (setting [8]); -19.1% in test [2] (at 50.0 µM). Besides, the growth inhibition in test [3] (setting [7]) was 98% (active); in test [3] (setting [8]), 98% (active); in test [3] (at 50.0 µM), 7.1%; in test [4] (setting [7]), 97% (active); in test [4] (setting [8]), 97% (active); in test [4] (at 50.0 µM), 10.8%. The growth inhibition was 97% (active) in test [5] (setting [7]); 97% (active) in test [5] (setting [8]); 12.4% in test [5] (at 50.0 µM); 99% (active) in test [6] (setting [7]); 99% (active) in test [6] (setting [8]); 19.1% in test [6] (at 50.0 µM).
